Data on 20 compounds can be found in PubChem BioAssay.

Experiment [1] in a line: antimalarial activity against Dd2 strain (AID 2302;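 active means growth inhibition above 50% at the single 2 µM test dose, taken to imply half-maximal potency below 2 µM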;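 further: 0% = DMSO untreated growth and 100% = chloroquine plus artemisinin killed control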). The conditions noted are these: P. falciparum Dd2 in RBCs, LDH growth readout, 72 h; at 2 µM; active compounds read high.
Experiment [2] can be described thus: HepG2 cytotoxicity, primary screen, cytotoxicity control for P. falciparum antimalarial project, cell-based, ATP luminescence (AID 2303;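 active means inhibition above 50%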;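 further: 0% = DMSO wells and 100% = digitonin-killed cells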). As to conditions: HepG2 viability, 24-48 h, at 10 µM, active compounds read high.
The target in experiment [3] is L-lactate dehydrogenase (Plasmodium falciparum (isolate CDC / Honduras)) (UniProt Q27743). Put plainly: PfLDH activity inhibition – cell lysate, 3D7 strain, counter-screen for P. falciparum growth inhibition project (AID 2304).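 Further: 0% = vehicle and 100% = reference inhibitor.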 As to conditions: P. falciparum 3D7 crude extract, LDH APAD/NBT absorbance; at 2 µM; active compounds read high. For orientation: Counterscreens check selectivity or assay interference.
Chain of L-lactate dehydrogenase (Plasmodium falciparum (isolate CDC / Honduras)) (Q27743 whole entry, looked up): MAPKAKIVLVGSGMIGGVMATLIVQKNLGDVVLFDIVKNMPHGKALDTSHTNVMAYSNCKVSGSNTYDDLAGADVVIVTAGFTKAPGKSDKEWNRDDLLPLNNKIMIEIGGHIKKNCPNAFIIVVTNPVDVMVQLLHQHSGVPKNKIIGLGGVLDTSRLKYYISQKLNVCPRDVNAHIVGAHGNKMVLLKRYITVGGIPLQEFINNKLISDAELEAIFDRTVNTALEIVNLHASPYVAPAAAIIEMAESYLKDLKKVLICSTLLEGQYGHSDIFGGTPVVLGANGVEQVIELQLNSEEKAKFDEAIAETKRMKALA

Experiment [4] in a line: inhibition of 3D7 malaria parasite growth – strain 3D7 (AID 2306).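 Further: 0% = DMSO wells and 100% = chloroquine plus artemisinin control wells.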 The conditions noted are these: P. falciparum 3D7 erythrocytic growth, LDH absorbance, 72 h; at 2 µM; active compounds read high.
In experiment [5] the target is Calcium-dependent protein kinase 1 (Plasmodium falciparum (isolate 3D7)) (UniProt P62344). As to the kind of experiment: PfCDPK1 kinase inhibitors, biochemical, TCAMS library (AID 1159585; cut-off not given, nearly all actives have IC50 up to about 0.98 µM;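 further: inhibitors leave more ATP so luminescence rises with inhibition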). The conditions noted are these: recombinant PfCDPK1, Kinase-Glo ATP depletion luminescence. (Kinase-Glo measures the ATP left after a reaction by luminescence.)
Chain of Calcium-dependent protein kinase 1 (Plasmodium falciparum (isolate 3D7)) (P62344 whole entry, looked up): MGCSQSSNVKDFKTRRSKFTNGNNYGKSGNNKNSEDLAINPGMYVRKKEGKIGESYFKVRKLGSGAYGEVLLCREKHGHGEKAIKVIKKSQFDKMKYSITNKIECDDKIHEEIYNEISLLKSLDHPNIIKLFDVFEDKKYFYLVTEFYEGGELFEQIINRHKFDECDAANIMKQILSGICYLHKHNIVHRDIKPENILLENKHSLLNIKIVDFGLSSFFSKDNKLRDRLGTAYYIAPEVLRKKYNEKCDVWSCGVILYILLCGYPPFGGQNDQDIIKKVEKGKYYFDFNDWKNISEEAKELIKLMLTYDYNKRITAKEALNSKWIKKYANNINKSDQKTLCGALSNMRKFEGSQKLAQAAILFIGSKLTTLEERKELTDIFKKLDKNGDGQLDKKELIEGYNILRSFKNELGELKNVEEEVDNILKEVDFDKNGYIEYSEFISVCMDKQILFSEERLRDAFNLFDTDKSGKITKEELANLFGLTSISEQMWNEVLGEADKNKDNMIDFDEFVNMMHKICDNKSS
In experiment [6] the target is Plasmodium falciparum protein kinase 6 (PK6, PF3D7_1337100) (UniProt Q8IDW1). As to the kind of experiment: PfPK6 kinase inhibitors, biochemical, TCAMS library (AID 1159586). As to conditions: recombinant PfPK6, Kinase-Glo ATP depletion luminescence.
Chain of Plasmodium falciparum protein kinase 6 (PK6, PF3D7_1337100) (Q8IDW1 1-305): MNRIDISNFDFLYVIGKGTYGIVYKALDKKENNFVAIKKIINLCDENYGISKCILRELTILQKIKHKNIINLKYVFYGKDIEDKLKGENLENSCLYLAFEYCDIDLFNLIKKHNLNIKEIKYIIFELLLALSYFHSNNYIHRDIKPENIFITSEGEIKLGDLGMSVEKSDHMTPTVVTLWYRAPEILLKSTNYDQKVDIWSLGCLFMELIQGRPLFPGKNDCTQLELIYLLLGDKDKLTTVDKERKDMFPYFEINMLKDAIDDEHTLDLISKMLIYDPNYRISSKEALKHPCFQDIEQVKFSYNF
The target in experiment [7] is Protein kinase 7 (PK7), Plasmodium falciparum 3D7 (PF3D7_0213400) (UniProt Q7YTF7). As to the kind of experiment: inhibition of Plasmodium PK7 catalytic activity – biochemical, TCAMS antimalarial set, Kinase-Glo luminescence (AID 1159587). The conditions noted are these: recombinant PfPK7, Kinase-Glo ATP depletion luminescence.
Chain of Protein kinase 7 (PK7), Plasmodium falciparum 3D7 (PF3D7_0213400) (Q7YTF7 1-343): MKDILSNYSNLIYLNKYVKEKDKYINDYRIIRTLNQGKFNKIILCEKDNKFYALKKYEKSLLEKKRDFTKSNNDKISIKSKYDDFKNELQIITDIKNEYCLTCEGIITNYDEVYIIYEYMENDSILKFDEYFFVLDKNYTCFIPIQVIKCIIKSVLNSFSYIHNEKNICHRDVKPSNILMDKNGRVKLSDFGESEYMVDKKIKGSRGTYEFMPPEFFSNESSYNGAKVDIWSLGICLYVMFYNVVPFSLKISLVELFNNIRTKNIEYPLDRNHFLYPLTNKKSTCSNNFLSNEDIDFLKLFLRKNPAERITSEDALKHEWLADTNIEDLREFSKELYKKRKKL
For experiment [8], the target named is Calcium-dependent protein kinase 4 (Plasmodium falciparum (isolate 3D7)) (UniProt Q8IBS5). Put plainly: PfCDPK4 kinase inhibitors, biochemical, TCAMS library (AID 1159588; cut-off not given, nearly all actives have IC50 up to about 0.91 µM). The conditions noted are these: recombinant PfCDPK4, Kinase-Glo ATP depletion luminescence.
Chain of Calcium-dependent protein kinase 4 (Plasmodium falciparum (isolate 3D7)) (Q8IBS5 whole entry, looked up): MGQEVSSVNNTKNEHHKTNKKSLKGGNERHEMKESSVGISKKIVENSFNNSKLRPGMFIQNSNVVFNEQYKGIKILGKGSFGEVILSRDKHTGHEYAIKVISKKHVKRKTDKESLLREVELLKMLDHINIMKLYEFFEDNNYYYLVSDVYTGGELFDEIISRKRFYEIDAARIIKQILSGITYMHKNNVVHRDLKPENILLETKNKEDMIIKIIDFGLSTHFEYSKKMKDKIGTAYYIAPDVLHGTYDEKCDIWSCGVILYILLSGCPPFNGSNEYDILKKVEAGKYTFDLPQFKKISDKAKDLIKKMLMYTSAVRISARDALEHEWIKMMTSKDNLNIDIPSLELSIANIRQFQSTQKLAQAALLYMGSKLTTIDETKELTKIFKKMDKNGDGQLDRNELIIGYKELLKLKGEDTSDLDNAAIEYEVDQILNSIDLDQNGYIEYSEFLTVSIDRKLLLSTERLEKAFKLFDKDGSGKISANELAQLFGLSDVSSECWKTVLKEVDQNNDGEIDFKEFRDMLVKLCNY

Molecules are shown by their SMILES. Values without a mark were called inactive. For some of these results: Results with a measured potency or affinity are listed apart. Calls of active or inactive are those of the source. Unless noted, how the calls were made is not given here.

As usually defined, the inhibition is the drop in the measured response relative to a control, in per cent.

In the case of `Cn1nc(-c2ccc(S(=O)(=O)N3CCC(CCN4CCC(c5c[nH]c6ccccc56)CC4)CC3)s2)cc1C(F)(F)F`, the growth inhibition in experiment [1] is 22%; in experiment [4] it was 94% (active). The inhibition in experiment [2] was 40%; in experiment [3] it was 4%. Further, the result in experiment [5], in experiment [6], in experiment [7] and in experiment [8] was inactive.

`O=C(/C=C/c1ccc(Cl)c(Cl)c1)NCCCCCN1CCC(CCNC(=O)/C=C/c2ccccc2F)CC1`: the growth inhibition in experiment [1] was 1%; in experiment [4], 94% (active). Also, the inhibition in experiment [2] was 47%; in experiment [3] it was -2%. The outcome in experiment [5], in experiment [6], in experiment [7] and in experiment [8] was inactive.

As to `Clc1ccc(-c2cc(-c3csc(NCCN4CCOCC4)n3)on2)c(Cl)c1`, the growth inhibition in experiment [1] is 86% (active); in experiment [4], 97% (active). The inhibition was 39% in experiment [2] and -3% in experiment [3]. Further, the outcome in experiment [5], in experiment [6], in experiment [7] and in experiment [8] was inactive.

Take `COc1ccc2nccc([C@@H](O)CN3CCC(NCc4cc5sccc5nc4C(F)(F)F)CC3)c2c1`: the growth inhibition in experiment [1] was 67% (active); in experiment [4], 89% (active). Besides, the figures for the inhibition in experiment [2] and in experiment [3] were 22% and 4%, respectively. For the same compound, the result in experiment [5], in experiment [6], in experiment [7] and in experiment [8] was inactive.

With `COc1cc2nc(NCCn3cccn3)nc(NCCc3ccccc3)c2cc1OC`, the growth inhibition in experiment [1] was 100% (active); in experiment [4], 102% (active). The inhibition in experiment [2] was 12%; in experiment [3] it was -3%. In addition, the outcome in experiment [5], in experiment [6], in experiment [7] and in experiment [8] was inactive.

On to `O=C(C=Cc1ccc(Cl)c(Cl)c1)NCCCCCN1CCC(CCNC(=O)C(c2ccccc2)c2ccccc2)CC1`, for which the values for the growth inhibition in experiment [1] and in experiment [4] were 43% and 90% (active), respectively. The results for the inhibition in experiment [2] and in experiment [3] were 61% (active) and 4%, respectively. In addition, the result in experiment [5], in experiment [6], in experiment [7] and in experiment [8] was inactive.

In the case of `CC(C)N1CCC(N(Cc2ccc(-c3ccc(Cl)cc3)cc2)C(=O)Cn2c(CCc3cccc(F)c3F)nc(=O)c3ccccc32)CC1`, the results for the growth inhibition in experiment [1] and in experiment [4] were 70% (active) and 86% (active), respectively. The inhibition was 61% (active) in experiment [2] and 5% in experiment [3]. Also, the result in experiment [5], in experiment [6], in experiment [7] and in experiment [8] was inactive.

Consider `COc1cc(CNC2Cc3ccccc3C2)ccc1Oc1ccc2nc[nH]c2c1`, for which the growth inhibition was 50% (active) in experiment [1] and 98% (active) in experiment [4]. The figures for the inhibition in experiment [2] and in experiment [3] were 30% and -1%, respectively. Moreover, the outcome in experiment [5], in experiment [6], in experiment [7] and in experiment [8] was inactive.

Consider `O=C1OC(c2ccccc2)(c2ccccc2)CN1C1CCN(Cc2ccc(O)c(Cl)c2)C1` (stereo not given), for which the growth inhibition was 93% (active) in experiment [1] and 100% (active) in experiment [4]. Besides, the inhibition was 10% in experiment [2] and 3% in experiment [3]. Besides, the result in experiment [5], in experiment [6], in experiment [7] and in experiment [8] was inactive.

Regarding `O=C(Nc1ccc(Cl)c(Cl)c1)N(Cc1ccccc1Br)C1CCNCC1`, the growth inhibition in experiment [1] is 8%; in experiment [4], 96% (active). For the same compound, the inhibition in experiment [2] is 13%; in experiment [3], 7%. Moreover, the result in experiment [5], in experiment [6], in experiment [7] and in experiment [8] was inactive.

Turning to `CS(=O)(=O)CCNc1cc(N2CCc3ncnc(Nc4ccc(OCc5cccc(F)c5)c(Cl)c4)c3C2)ncn1`, the values for the growth inhibition in experiment [1] and in experiment [4] were 50% (active) and 96% (active), respectively. Further, the results for the inhibition in experiment [2] and in experiment [3] were -17% and 5%, respectively. Moreover, the result in experiment [5], in experiment [6], in experiment [7] and in experiment [8] was inactive.

Turning to `O=C(Nc1nc2cc(S(=O)(=O)NCc3ccc(Cl)c(Cl)c3)ccc2n1CCCn1ccnc1)c1ccc(Cl)cc1`, the growth inhibition in experiment [1] was 44%; in experiment [4] it was 101% (active). For the same compound, the inhibition in experiment [2] is -12%; in experiment [3], 4%. In addition, the result in experiment [5], in experiment [6], in experiment [7] and in experiment [8] was inactive.

`COc1cc(OC)c(OC)cc1CN1CCC2(CC1)CN(Cc1ccc(Cl)c(Cl)c1)C(=O)O2`: the growth inhibition was 94% (active) in experiment [1] and 90% (active) in experiment [4]. Further, the inhibition in experiment [2] was 8%; in experiment [3], 3%. Further, the result in experiment [5], in experiment [6], in experiment [7] and in experiment [8] was inactive.

Take `Cc1cnc(NCC2CCCCC2)nc1N[C@@H](CO)C(=O)Nc1ccccc1`: the growth inhibition was 56% (active) in experiment [1] and 83% (active) in experiment [4]. In addition, the inhibition in experiment [2] is -1%; in experiment [3] it was -3%. Also, the outcome in experiment [5], in experiment [6], in experiment [7] and in experiment [8] was inactive.

For the compound `CCN(CC)CCNc1ccnc2[nH]c3ccc(Cl)cc3c12`, the growth inhibition is 92% (active) in experiment [1] and 100% (active) in experiment [4]. Also, the inhibition in experiment [2] was 3%; in experiment [3], 1%. The result in experiment [5], in experiment [6], in experiment [7] and in experiment [8] was inactive.

In the case of `CCN1CCN(c2cc(C)c3cc(NC(=O)c4ccc(OC)c([N+](=O)[O-])c4)ccc3n2)CC1`, the growth inhibition in experiment [1] is 93% (active); in experiment [4], 100% (active). For the same compound, the inhibition is 25% in experiment [2] and 0% in experiment [3]. The outcome in experiment [5], in experiment [6], in experiment [7] and in experiment [8] was inactive.

For the compound `O=C(/C=C/c1cccc(Cl)c1)N1CCC(C(O)CN2CCC3(CC2)CN(C(=O)/C=C/c2cccc(Cl)c2)c2ccccc23)CC1` (stereo not given), the growth inhibition in experiment [1] is 38%; in experiment [4], 91% (active). In addition, the inhibition in experiment [2] was 34%; in experiment [3] it was 0%. The outcome in experiment [5], in experiment [6], in experiment [7] and in experiment [8] was inactive.

Take `CNC(=O)C1Cc2c([nH]c3c(C)cccc23)C2(N1)C(=O)Nc1ccc(OC(F)(F)F)cc12` (stereo not given): the growth inhibition in experiment [1] is 50% (active); in experiment [4] it was 100% (active). Further, the inhibition in experiment [2] is -7%; in experiment [3], -3%. In addition, the result in experiment [5], in experiment [6], in experiment [7] and in experiment [8] was inactive.

For `C=Cc1sc(CNCCCNc2cc(=O)c3ccccc3[nH]2)c(C)c1Br`, the growth inhibition in experiment [1] is 35%; in experiment [4], 94% (active). For the same compound, the inhibition in experiment [2] is -5%; in experiment [3], -6%. For the same compound, the result in experiment [5], in experiment [6], in experiment [7] and in experiment [8] was inactive.

With `Cn1cnc2c(Nc3ccncc3)nc(-c3ccc(OC(F)(F)F)cc3)nc21`, the growth inhibition was 65% (active) in experiment [1] and 102% (active) in experiment [4]. The inhibition in experiment [2] is 28%; in experiment [3], -1%. Besides, the result in experiment [5], in experiment [6], in experiment [7] and in experiment [8] was inactive.
